Experimental data published in PubChem BioAssay.
Values without a mark were called inactive. For part of these data: Measured potencies and affinities stand elsewhere. Active and inactive are the calls of the source. Unless noted, no rule for the calls is given here.

Assays:
[1] = antimalarial activity against Dd2 strain (AID 2302;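 active = growth inhibition above 50% at the single 2 µM test dose, taken to imply half-maximal potency below 2 µM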;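 also: 0% = DMSO untreated growth and 100% = chloroquine plus artemisinin killed control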); conditions: P. falciparum Dd2 in RBCs, LDH growth readout, 72 h; at 2 µM; hits give high values
[2] = HepG2 cytotoxicity, primary screen, cytotoxicity control for P. falciparum antimalarial project, cell-based, ATP luminescence (AID 2303;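 active = inhibition above 50%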;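 also: 0% = DMSO wells and 100% = digitonin-killed cells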); conditions: HepG2 viability, 24-48 h, at 10 µM, hits give high values
[3] = biological target: L-lactate dehydrogenase (Plasmodium falciparum (isolate CDC / Honduras)) (UniProt Q27743); test: PfLDH activity inhibition – cell lysate, 3D7 strain, counter-screen for P. falciparum growth inhibition project (AID 2304);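 also: 0% = vehicle and 100% = reference inhibitor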; conditions: P. falciparum 3D7 crude extract, LDH APAD/NBT absorbance; at 2 µM; hits give high values
[4] = inhibition of 3D7 malaria parasite growth – strain 3D7 (AID 2306);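 also: 0% = DMSO wells and 100% = chloroquine plus artemisinin control wells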; conditions: P. falciparum 3D7 erythrocytic growth, LDH absorbance, 72 h; at 2 µM; hits give high values
[5] = biological target: Calcium-dependent protein kinase 1 (Plasmodium falciparum (isolate 3D7)) (UniProt P62344); test: PfCDPK1 kinase inhibitors, biochemical, TCAMS library (AID 1159585; cut-off not given, nearly all actives have IC50 up to about 0.98 µM;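 also: inhibitors leave more ATP so luminescence rises with inhibition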); conditions: recombinant PfCDPK1, Kinase-Glo ATP depletion luminescence
[6] = biological target: Plasmodium falciparum protein kinase 6 (PK6, PF3D7_1337100) (UniProt Q8IDW1); test: PfPK6 kinase inhibitors, biochemical, TCAMS library (AID 1159586); conditions: recombinant PfPK6, Kinase-Glo ATP depletion luminescence
[7] = biological target: Protein kinase 7 (PK7), Plasmodium falciparum 3D7 (PF3D7_0213400) (UniProt Q7YTF7); test: inhibition of Plasmodium PK7 catalytic activity – biochemical, TCAMS antimalarial set, Kinase-Glo luminescence (AID 1159587); conditions: recombinant PfPK7, Kinase-Glo ATP depletion luminescence
[8] = biological target: Calcium-dependent protein kinase 4 (Plasmodium falciparum (isolate 3D7)) (UniProt Q8IBS5); test: PfCDPK4 kinase inhibitors, biochemical, TCAMS library (AID 1159588; cut-off not given, nearly all actives have IC50 up to about 0.91 µM); conditions: recombinant PfCDPK4, Kinase-Glo ATP depletion luminescence
Calcium-dependent protein kinase 4 (Plasmodium falciparum (isolate 3D7)), sequence (Q8IBS5 whole entry, looked up): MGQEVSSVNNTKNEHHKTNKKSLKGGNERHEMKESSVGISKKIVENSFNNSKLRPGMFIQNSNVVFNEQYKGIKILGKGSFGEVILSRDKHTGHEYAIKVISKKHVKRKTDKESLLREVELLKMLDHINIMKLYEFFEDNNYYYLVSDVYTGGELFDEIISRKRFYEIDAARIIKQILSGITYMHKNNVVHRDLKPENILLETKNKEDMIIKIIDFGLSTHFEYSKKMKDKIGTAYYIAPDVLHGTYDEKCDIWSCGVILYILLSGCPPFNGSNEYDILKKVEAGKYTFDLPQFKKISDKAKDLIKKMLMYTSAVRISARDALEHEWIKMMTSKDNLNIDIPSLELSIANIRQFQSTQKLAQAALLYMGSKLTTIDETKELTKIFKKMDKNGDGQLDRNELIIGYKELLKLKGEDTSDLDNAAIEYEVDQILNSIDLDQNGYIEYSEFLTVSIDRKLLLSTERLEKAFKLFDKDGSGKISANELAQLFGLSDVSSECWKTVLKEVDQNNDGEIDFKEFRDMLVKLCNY

Plasmodium falciparum protein kinase 6 (PK6, PF3D7_1337100), sequence (Q8IDW1 1-305): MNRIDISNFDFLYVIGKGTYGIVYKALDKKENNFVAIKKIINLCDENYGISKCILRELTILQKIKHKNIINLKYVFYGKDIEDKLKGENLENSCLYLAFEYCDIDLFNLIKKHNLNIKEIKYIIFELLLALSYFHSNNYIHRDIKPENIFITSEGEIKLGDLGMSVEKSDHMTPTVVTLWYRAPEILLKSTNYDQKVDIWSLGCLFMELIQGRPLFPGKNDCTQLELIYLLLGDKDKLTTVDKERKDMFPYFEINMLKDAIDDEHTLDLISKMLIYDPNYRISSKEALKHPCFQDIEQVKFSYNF
Protein kinase 7 (PK7), Plasmodium falciparum 3D7 (PF3D7_0213400), sequence (Q7YTF7 1-343): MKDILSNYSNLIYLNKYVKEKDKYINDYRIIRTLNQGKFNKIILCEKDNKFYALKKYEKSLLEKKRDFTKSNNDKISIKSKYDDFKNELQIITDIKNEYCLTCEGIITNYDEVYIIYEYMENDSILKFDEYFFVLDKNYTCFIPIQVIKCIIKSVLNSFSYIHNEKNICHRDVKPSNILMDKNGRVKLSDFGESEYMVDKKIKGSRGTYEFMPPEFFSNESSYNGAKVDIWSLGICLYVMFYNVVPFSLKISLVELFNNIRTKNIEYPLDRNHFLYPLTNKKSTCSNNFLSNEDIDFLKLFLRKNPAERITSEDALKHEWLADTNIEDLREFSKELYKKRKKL
L-lactate dehydrogenase (Plasmodium falciparum (isolate CDC / Honduras)), sequence (Q27743 whole entry, looked up): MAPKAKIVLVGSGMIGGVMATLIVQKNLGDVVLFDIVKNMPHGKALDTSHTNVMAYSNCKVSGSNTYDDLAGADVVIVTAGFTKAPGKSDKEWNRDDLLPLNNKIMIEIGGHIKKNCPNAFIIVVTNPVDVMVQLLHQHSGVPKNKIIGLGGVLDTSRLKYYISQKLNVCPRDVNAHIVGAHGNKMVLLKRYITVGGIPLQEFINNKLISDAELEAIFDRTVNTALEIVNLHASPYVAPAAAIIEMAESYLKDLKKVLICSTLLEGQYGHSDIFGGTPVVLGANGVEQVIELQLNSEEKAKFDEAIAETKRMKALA
Calcium-dependent protein kinase 1 (Plasmodium falciparum (isolate 3D7)), sequence (P62344 whole entry, looked up): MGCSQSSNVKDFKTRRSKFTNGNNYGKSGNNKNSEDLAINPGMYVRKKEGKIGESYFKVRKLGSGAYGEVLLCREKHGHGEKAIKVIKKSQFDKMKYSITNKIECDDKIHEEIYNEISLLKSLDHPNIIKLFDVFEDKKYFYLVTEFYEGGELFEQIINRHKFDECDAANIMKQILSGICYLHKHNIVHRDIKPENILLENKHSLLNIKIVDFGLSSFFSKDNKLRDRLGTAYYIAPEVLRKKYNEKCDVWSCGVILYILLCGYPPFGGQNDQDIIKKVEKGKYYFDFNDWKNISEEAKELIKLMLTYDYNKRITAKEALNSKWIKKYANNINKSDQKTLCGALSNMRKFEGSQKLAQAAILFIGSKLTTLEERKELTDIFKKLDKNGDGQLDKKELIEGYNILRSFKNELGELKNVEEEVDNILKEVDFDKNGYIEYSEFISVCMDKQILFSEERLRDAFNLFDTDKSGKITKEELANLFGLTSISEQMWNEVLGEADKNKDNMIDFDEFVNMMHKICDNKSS

Structure (SMILES) | growth inhibition [1] | inhibition [2] | inhibition [3] | growth inhibition [4] | outcome [5] | outcome [6] | outcome [7] | outcome [8]
COc1cccc(NC(=O)Nc2ccc(C)c(-c3ccc(C(=O)Nc4ccncc4)cc3)c2)c1 | 64% (active) | 45% | 1% | 99% (active) | inactive | inactive | inactive | inactive
O=C(Nc1nc(-c2ccccn2)cs1)c1ccc(Br)s1 | 84% (active) | 40% | 7% | 96% (active) | inactive | inactive | inactive | inactive
CCCCCCCN1CC[C@@H](CCCc2ccnc3ccc(OCCN4CCNCC4)cc23)[C@@H](CC)C1 | 98% (active) | 82% (active) | -2% | 101% (active) | inactive | inactive | inactive | inactive
C=Cc1ccc(-c2c(C)[nH]c(C)c(Br)c2=O)cc1 | 96% (active) | -2% | -3% | 98% (active) | inactive | inactive | inactive | inactive
CC(C)(Oc1ccc(Cl)cc1)C(=O)NCCC1CCN(CCCCCNC(=O)/C=C/c2ccc(Cl)c(Cl)c2)CC1 | 37% | 73% (active) | -1% | 87% (active) | inactive | inactive | inactive | inactive
CN(C)c1ccc(OCCCCCCOc2ccccc2)cc1 | 68% (active) | -7% | -5% | 85% (active) | inactive | inactive | inactive | inactive
Cc1cc(NC(=O)c2cc(S(=O)(=O)N3CCCCC3)ccc2C)no1 | 29% | -7% | -7% | 95% (active) | inactive | inactive | inactive | inactive
COc1ccc(Cc2nc3c(n2C(C)=O)SC(c2ccc(Cl)c(Cl)c2)=NN3C(C)=O)cc1 | 22% | -2% | -6% | 94% (active) | inactive | inactive | inactive | inactive
Cc1nc(N)nc(N)c1-c1cccc(Cl)c1 | -1% | 60% (active) | 2% | 88% (active) | inactive | inactive | inactive | inactive
O=C(Nc1ccc(C(=O)Oc2ccc3ccccc3c2)cc1)N[C@@H](Cc1ccc(O)cc1)C(=O)NC1CCN(Cc2ccc(O)cc2)C1 (some centres not stated) | 1% | 1% | -2% | 86% (active) | inactive | inactive | inactive | inactive
COC(=O)CCCCOc1c(OC)cc(Cc2cnc(N)nc2N)cc1OC | -2% | -2% | -2% | 93% (active) | inactive | inactive | inactive | inactive
Clc1ncnc2ncn(Cc3cccc(Br)c3)c12 | 56% (active) | -5% | 3% | 91% (active) | inactive | inactive | inactive | inactive
O=C(/C=C/c1ccc(Cl)c(Cl)c1)NCCCCCN1CCC(NC(=S)Nc2cccc(Cl)c2)CC1 | 43% | 24% | 4% | 99% (active) | inactive | inactive | inactive | inactive
COc1ccc(Cn2c(Nc3cccc(C(F)(F)F)c3)nc3cc(C(=O)NCCN4CCCC4)ccc32)cc1Cl | 54% (active) | 11% | 2% | 97% (active) | inactive | inactive | inactive | inactive
CCOc1ccc(NC(C)=O)c(O)c1 | 0% | 6% | -1% | 96% (active) | inactive | inactive | inactive | inactive
CCc1cn(C)c2c(N3CCCC3=O)cc(C(=O)N[C@@H](Cc3ccccc3)[C@H](O)CNC3CCCCC3)cc12 | 98% (active) | 8% | -1% | 97% (active) | inactive | inactive | inactive | inactive
CCOc1c(N2CCN(CCCCNC(=O)c3ccc(NC(=O)c4ccc(Cl)cc4)cc3)CC2)ccc2ccccc12 | 45% | 18% | 0% | 100% (active) | inactive | inactive | inactive | inactive
COc1ccc(C(=O)CCC(=O)N(Cc2ccc(-c3ccc(CNCc4cccnc4)cn3)cc2)C2CCN(Cc3ccccc3)CC2)cc1F | 26% | 30% | 3% | 94% (active) | inactive | inactive | inactive | inactive
O=C(Nc1ccc2oc(-c3ccc(Cl)cc3Cl)nc2c1)c1ccc([N+](=O)[O-])o1 | 78% (active) | 39% | 3% | 95% (active) | inactive | inactive | inactive | inactive
COc1cc(NC(=O)/C=C/c2cccc3ccoc23)ccc1OCCN(C(C)C)C(C)C | 5% | 22% | 2% | 90% (active) | inactive | inactive | inactive | inactive

Structure (SMILES) | growth inhibition [1] | inhibition [2] | inhibition [3] | growth inhibition [4] | outcome [5] | outcome [6] | outcome [7] | outcome [8]
CC(C)(C)c1ccc(NC(=O)c2cccc(CN3CCCN(Cc4cccc(C#N)c4)CC3)c2)cc1 | 12% | 39% | 4% | 97% (active) | inactive | inactive | inactive | inactive
CCC(C)c1cccc(C(C)CC)c1OCCCON1C(N)=NC(N)=NC1(C)C (configuration not stated) | 98% (active) | 51% (active) | -4% | 91% (active) | inactive | inactive | inactive | inactive
O=C(Nc1cccc(CN2CCCN(Cc3ccc4c(c3)OCO4)CC2)c1)c1ccc(Cl)c(Cl)c1 | 10% | 34% | -2% | 92% (active) | inactive | inactive | inactive | inactive
O=C(Nc1ccc(Cl)cc1)c1ccc(CN2CCCN(Cc3ccccc3)CC2)cc1 | 2% | 46% | 1% | 96% (active) | inactive | inactive | inactive | inactive
Cc1[nH]c2ccc(-c3ccc(N(C)C)cc3)cc2c(=O)c1Cl | 96% (active) | -1% | 5% | 97% (active) | inactive | inactive | inactive | inactive
COc1ccc(NC(=O)Nc2ccc(-c3ccccc3)cc2)cc1Cn1nc(Cl)c(N2CCCNCC2)cc1=O | 84% (active) | 18% | 0% | 102% (active) | inactive | inactive | inactive | inactive
O=C(Nc1cccc(-c2csc(-c3nc4ccccc4[nH]3)c2)c1)c1cccnc1 | 45% | 18% | -5% | 98% (active) | inactive | inactive | inactive | inactive
CC(Cc1ccc(OCCN2CCN(c3ccccc3)CC2)cc1)NCC(O)c1cccc(Cl)c1F (configuration not stated) | 56% (active) | 40% | 6% | 92% (active) | inactive | inactive | inactive | inactive
COc1ccccc1CCNc1nc(C)cc(N[C@@H](Cc2ccccc2)C(=O)NCc2cccs2)n1 | 73% (active) | 18% | 1% | 100% (active) | inactive | inactive | inactive | inactive
O=C(Cc1cnc[nH]1)Nc1cccc(-c2ccc(-c3nc4ccc(C(F)(F)F)cc4[nH]3)s2)c1 | 99% (active) | 5% | 3% | 101% (active) | inactive | inactive | inactive | inactive
COCc1cc(C)nc2sc(C(=O)Nc3cc(C(C)(C)C)ccc3O)c(N)c12 | 57% (active) | -9% | -2% | 85% (active) | inactive | inactive | inactive | inactive
COc1cc2nccc(Nc3cccc(Oc4ccccc4)c3)c2cc1OC | 95% (active) | 25% | -2% | 102% (active) | inactive | inactive | inactive | inactive
Cc1ccc(Nc2nc(C)cc(N3CCN(c4ccccc4)CC3)n2)cc1 | 72% (active) | 4% | 3% | 93% (active) | inactive | inactive | inactive | inactive
Cc1c(C(=O)N2CCc3cc4nccc(N5CCN6CCC[C@H]6C5)c4cc32)cnn1-c1ccc(C#N)cc1 | 27% | 0% | -3% | 90% (active) | inactive | inactive | inactive | inactive
CN1CCCN(Cc2ccc(-c3ccc(NS(=O)(=O)c4cccc5cccnc45)cc3)cc2)CC1 | 85% (active) | 35% | 5% | 99% (active) | inactive | inactive | inactive | inactive
Cc1c(CNCCCNc2nc3ccccc3[nH]2)sc(C(F)F)c1Br | 5% | 9% | 2% | 102% (active) | inactive | inactive | inactive | inactive
CN(C)Cc1cccc(-c2ccc(Nc3nccc(NCC(O)c4ccccc4)n3)cc2)c1 (configuration not stated) | 77% (active) | 75% (active) | 1% | 100% (active) | inactive | inactive | inactive | inactive
CC(C)C[C@H](NC(=O)c1cc2ccccc2s1)C(=O)N[C@H]1CCN(Cc2ccc(OCCN3CCNCC3)c3ccccc23)C1 | 96% (active) | 43% | 3% | 101% (active) | inactive | inactive | inactive | inactive
CC(C)(CNCc1cccc(Oc2ccccc2)c1)c1nc(-c2ccc(Cl)c(O)c2)c(-c2ccnc(N)n2)[nH]1 | 99% (active) | 28% | 4% | 97% (active) | inactive | inactive | inactive | inactive
